Experimental data as given in PubChem BioAssay (NCI).
The panel holds about 79,000 compounds, 15% with a hit somewhere; the sample as a whole holds those more often. The source made the active and inactive calls. Cut-off read from the data, not from the text of the source: active = growth inhibition above about 70%; inactive = the rest.

Columns and labels:
[1] = NCI Yeast Anticancer Drug Screen. Data for the rad50 strain (AID 155);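 note: 0% = growth of vehicle-only cultures of the same strain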; conditions: S. cerevisiae rad50 strain growth inhibition, stronger effect = higher value
Summary of the method: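 Yeast carrying a defined DNA repair defect were exposed to test compounds, and growth was compared with vehicle-treated controls to give percent inhibition.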

[2] = NCI Yeast Anticancer Drug Screen. Data for the mec2-1 strain (AID 157); conditions: S. cerevisiae mec2-1 strain, stronger effect = higher value
Summary of the method: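 Cells of the genetically defined mec2-1 yeast strain are incubated with test compound. Inhibition of growth is calculated against vehicle-treated controls.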

[3] = NCI Yeast Anticancer Drug Screen. Data for the sgs1 mgt1 strain (AID 161);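 note: 0% = growth of cultures given vehicle only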; conditions: S. cerevisiae sgs1 mgt1 strain, stronger effect = higher value
Summary of the method: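 Inhibition of yeast growth, normalised to vehicle-treated controls, is reported for a strain bearing genetic alterations in DNA damage repair.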

[4] = NCI Yeast Anticancer Drug Screen. Data for the cln2 rad14 strain (AID 165);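 note: 0% = growth equal to vehicle treated cultures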; conditions: S. cerevisiae cln2 rad14 strain, stronger effect = higher value
Summary of the method: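 The screen exposed genetically defined yeast (cln2 rad14) to test compounds and scored growth inhibition relative to vehicle-treated controls.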

[5] = NCI Yeast Anticancer Drug Screen. Data for the bub3 strain (AID 167); conditions: S. cerevisiae bub3 mutant strain, stronger effect = higher value
Summary of the method: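 Compounds were applied to a genetically altered yeast strain carrying a cell-cycle control defect. Growth inhibition was scored against vehicle-treated controls.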

[6] = NCI Yeast Anticancer Drug Screen. Data for the mlh1 rad18 strain (AID 175); conditions: S. cerevisiae mlh1 rad18 strain growth inhibition, stronger effect = higher value
Summary of the method: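 Compound-treated yeast growth, normalised to vehicle controls. Strain bears defined DNA repair mutations.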

[7] = at 5.0 µM (retest, dose inferred, filed as 0.5)
[8] = at 50.0 µM (retest, dose inferred, filed as 5.0)

Measured: growth inhibition

O=C(CNC(=O)Nc1ccc(NC(=O)NCC(=O)Nc2ccc(C3=NCCN3)cc2)cc1)Nc1ccc(C2=NCCN2)cc1
inactive: [1]; [7] 3% | [1]; [8] -2% | [2]; [7] -16% | [2]; [8] -3% | [3]; [7] 2% | [3]; [8] -3% | [4]; [7] 5% | [4]; [8] 5% | [4]; at 50.0 µM 30.7% | [5]; [7] 0% | [5]; [8] -5% | [6]; [7] 4% | [6]; [8] 20%
active: [1]; at 50.0 µM 98.2% | [2]; at 50.0 µM 88.4% | [3]; at 50.0 µM 98.8% | [5]; at 50.0 µM 96.4% | [6]; at 50.0 µM 95.2%

Cc1ccc(S(=O)(=O)Nn2c(S)c(C#N)c(-c3ccc([N+](=O)[O-])cc3)c(C#N)c2=O)cc1
inactive: [1]; [7] 25% | [1]; [8] 59% | [1]; at 50.0 µM 49.6% | [2]; [7] 8% | [2]; [8] 35% | [2]; at 50.0 µM 46.6% | [3]; [7] 24% | [4]; [7] 43% | [4]; [8] 43% | [4]; at 50.0 µM 29.8% | [5]; [7] 45% | [5]; [8] 65% | [5]; at 50.0 µM 54.6% | [6]; [7] 19% | [6]; [8] 46% | [6]; at 50.0 µM 59%
active: [3]; [8] 78% | [3]; at 50.0 µM 72.3%

CCn1c2ccccc2n2c(=O)cc(-c3ccccc3)c(C#N)c12
inactive: [1]; [7] 7% | [1]; [8] 2% | [1]; at 50.0 µM 27.1% | [2]; [7] -2% | [2]; [8] -2% | [2]; at 50.0 µM 12.7% | [3]; [7] -12% | [3]; [8] 0% | [3]; at 50.0 µM 33.6% | [4]; [7] 7% | [4]; [8] -9% | [4]; at 50.0 µM 12.3% | [5]; [7] 7% | [5]; [8] 11% | [5]; at 50.0 µM 18.4% | [6]; [7] -2% | [6]; [8] -4% | [6]; at 50.0 µM 24.4%

Oc1ccc(C2(c3ccc(O)c(Cl)c3)CC3CCC2C3)cc1Cl (centres undefined)
active: [1]; [7] 98% | [1]; [8] 98% | [1]; at 50.0 µM 98% | [2]; [7] 99% | [2]; [8] 99% | [2]; at 50.0 µM 99.2% | [3]; [7] 99% | [3]; [8] 98% | [3]; at 50.0 µM 99.3% | [4]; [7] 99% | [4]; [8] 98% | [4]; at 50.0 µM 99% | [5]; [7] 99% | [5]; [8] 98% | [5]; at 50.0 µM 98.8% | [6]; [7] 99% | [6]; [8] 97% | [6]; at 50.0 µM 98.7%

CC1CCCN(c2cc(N(C)C)c([N+](=O)[O-])cc2F)C1 (centres undefined)
inactive: [1]; [7] 34% | [1]; [8] 47% | [1]; at 50.0 µM 32.2% | [2]; [7] 35% | [2]; [8] 49% | [2]; at 50.0 µM 11.7% | [3]; [7] 37% | [3]; [8] 59% | [3]; at 50.0 µM 38.2% | [4]; [7] 34% | [4]; [8] 46% | [4]; at 50.0 µM 51.5% | [5]; [7] 41% | [6]; [7] 45% | [6]; [8] 67% | [6]; at 50.0 µM 37.5%
active: [5]; [8] 86% | [5]; at 50.0 µM 71.8%

C#CC[N+](CC)(CC)CCNC(=O)CCCCCCCCCCCCCCC
active: [1]; [7] 97% | [1]; [8] 99% | [1]; at 50.0 µM 99.5% | [2]; [7] 81% | [2]; [8] 99% | [2]; at 50.0 µM 99.7% | [3]; [7] 98% | [3]; [8] 100% | [3]; at 50.0 µM 99.6% | [4]; [8] 99% | [4]; at 50.0 µM 98.8% | [5]; [7] 92% | [5]; [8] 99% | [5]; at 50.0 µM 99.6% | [6]; [8] 99% | [6]; at 50.0 µM 99.5%
inactive: [4]; [7] 51% | [6]; [7] 49%

NS(=O)(=O)c1ccc(N=Cc2c3ccccc3nc3cc(Cl)ccc23)cc1
inactive: [1]; [7] 10% | [1]; [8] 34% | [1]; at 50.0 µM 46.4% | [2]; [7] 12% | [2]; [8] 28% | [2]; at 50.0 µM 49.1% | [3]; [7] 16% | [3]; [8] 39% | [3]; at 50.0 µM 53.1% | [4]; [7] 3% | [4]; [8] 12% | [4]; at 50.0 µM 8.05% | [5]; [7] 19% | [5]; [8] 38% | [5]; at 50.0 µM 27.6% | [6]; [7] 17% | [6]; [8] 38% | [6]; at 50.0 µM 58.9%

COC(=O)C1=C(C)NC(c2ccc(OC)cc2OC)C(C(=O)OC)=C1C (centres undefined)
active: [3]; at 50.0 µM 76.8%
inactive: [1]; [7] 4% | [1]; [8] 21% | [1]; at 50.0 µM 68.7% | [2]; [7] 3% | [2]; [8] 11% | [2]; at 50.0 µM 25.6% | [3]; [7] 1% | [3]; [8] 14% | [4]; [7] -3% | [4]; [8] 4% | [4]; at 50.0 µM 25.6% | [5]; [7] 1% | [5]; [8] 16% | [5]; at 50.0 µM 49.7% | [6]; [7] -1% | [6]; [8] 24% | [6]; at 50.0 µM 58%
